Reference: the supplement of paper PMC12636033
± gives the standard deviation of the averaged measurements. In all, about 33,000 sequences were measured (“E-score (rank enrichment, -0.5 to 0.5)”: median about -0.0043, highest 2% from about 0.24 on). Only a selection was taken, and the highest values are over-represented in it overall.

System: 2Sp-muMax20 (muMax20 with two 2,6-bis(methyl)pyridine Cys staples)
Test: PBM 8-mer E-score (E-score (rank enrichment, -0.5 to 0.5)); higher = stronger preferential binding
Method: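 Protein binding microarray (universal PBM chip covering all 10-mers in fixed probe flanks) with chemically synthesized human Max(13-93) bHLH-LZ analogs (not full-length Max) bearing noncanonical residues (hArg, Tha, Aib, Nle at 65) and aromatic Cys staples. Read-out per 8-mer (and its reverse complement): E-score (rank-based enrichment, -0.5 to 0.5) and Z-score of median probe intensity.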

| Sequence | PBM 8-mer E-score |
| --- | --- |
| ATCTCACA | 0.141 ± 0.066 |
| ACACGCGG | 0.181 ± 0.012 |
| ATGTCATA | 0.189 ± 0.012 |
| CGTTACGC | -0.173 ± 0.044 |
| GGTGTGTA | 0.0384 ± 0.034 |
| ACGTGCTG | 0.12 ± 0.063 |
| GTCATATA | 0.207 ± 0.099 |
| CTGTAATC | 0.0629 ± 0.045 |
| ACATTCGG | -0.0311 ± 0.13 |
| CCTCCCCA | 0.31 ± 0.028 |
| AAAGGGCT | -0.0325 ± 0.13 |
| AATATTAC | 0.294 ± 0.0036 |
| GACCTGCC | -0.149 ± 0.014 |
| CGCCCATA | 0.0508 ± 0.075 |
| ATCACATG | 0.305 ± 0.021 |
| CAGCACTC | 0.0109 ± 0.049 |
| CACGTGCG | 0.4142 ± 0.0019 |
| ATATCATA | 0.255 ± 0.085 |
| CTACCATC | -0.168 ± 0.094 |
| ATGTACTG | 0.0436 ± 0.099 |
| AACTATAA | 0.199 ± 0.015 |
| AACGTGAC | 0.147 ± 0.045 |
| ATGCATCA | 0.347 ± 0.046 |
| TACGTAAA | 0.183 ± 0.046 |
| AGTGCAAA | -0.0314 ± 0.044 |

| Sequence | PBM 8-mer E-score |
| --- | --- |
| CTCGGGTA | -0.193 ± 0.024 |
| ATTAGCTC | 0.0373 ± 0.031 |
| AATTGATG | 0.25 ± 0.021 |
| TAACTAGA | 0.216 ± 0.032 |
| ATATTCAT | 0.299 ± 0.027 |
| GTAACACA | 0.183 ± 0.032 |
| ACCAAGAC | -0.0903 ± 0.027 |
| AATCATGG | 0.129 ± 0.0058 |
| ATATATCA | 0.212 ± 0.014 |
| TATTCAAA | 0.197 ± 0.036 |
| TCGCCCAA | 0.0937 ± 0.081 |
| ATATGTAA | 0.0958 ± 0.035 |
| CGCGCTGA | 0.00249 ± 0.09 |
| CAGCATGA | 0.131 ± 0.046 |
| AAGGCATT | -0.0085 ± 0.05 |
| CATGATAG | 0.0923 ± 0.043 |
| GTGCGTAA | 0.0529 ± 0.0043 |
| ATAACCAC | 0.243 ± 0.014 |
| ACACTTCG | -0.0252 ± 0.098 |
| GAGCCGAA | -0.123 ± 0.12 |
| CGTATACG | 0.279 ± 0.086 |
| AAATCGTG | 0.0374 ± 0.006 |
| TCGATTCA | 0.0577 ± 0.023 |
| CTGATCAA | -0.0225 ± 0.021 |
| ATACGTAC | 0.185 ± 0.07 |

| Sequence | PBM 8-mer E-score |
| --- | --- |
| CCCCCTCC | -0.0372 ± 0.049 |
| AATCTCAC | -0.00554 ± 0.028 |
| ACGTGTGA | 0.113 ± 0.061 |
| ACACGCGA | 0.211 ± 0.037 |
| CACACGTG | 0.384 ± 0.019 |
| AGCATGAA | 0.174 ± 0.04 |
| CACGCGAG | 0.26 ± 0.025 |
| CCTGCGAC | -0.0368 ± 0.021 |
| ACCCTCCC | 0.26 ± 0.043 |
| ACCACATC | -0.0798 ± 0.011 |
| AATATATA | 0.186 ± 0.0061 |
| ACGATACA | 0.0917 ± 0.079 |
| CATGGGCC | -0.227 ± 0.033 |
| AAGGGTTG | 0.0285 ± 0.053 |
| ACGCGAAC | 0.0549 ± 0.069 |
| CAAAGGGA | -0.103 ± 0.053 |
| ACCGGTAG | -0.253 ± 0.036 |
| GTTGAAGA | 0.0675 ± 0.033 |
| TATAGAGA | -0.0265 ± 0.04 |
| GAGACCCA | -0.1 ± 0.07 |
| GATGTACA | 0.165 ± 0.009 |
| GATCAGTA | 0.141 ± 0.0015 |
| ATGCGGTC | -0.0281 ± 0.033 |
| AACAATAC | 0.263 ± 0.0036 |
| AACGCGCT | -0.0289 ± 0.021 |

| Sequence | PBM 8-mer E-score |
| --- | --- |
| GCGATGCC | -0.221 ± 0.0047 |
| CCATGTAG | 0.148 ± 0.0044 |
| GCATCCAC | 0.0775 ± 0.049 |
| AATATAAA | 0.245 ± 0.03 |
| CATACGTC | 0.0118 ± 0.0042 |
| CCATGGGG | -0.0568 ± 0.073 |
| CAAGGAGA | -0.133 ± 0.073 |
| CTGGTGTA | -0.00226 ± 0.005 |
| TTACTGAA | 0.0517 ± 0.035 |
| ACTTGGCG | -0.143 ± 0.14 |
| ACTACACA | 0.317 ± 0.02 |
| GGCTCAGA | -0.204 ± 0.025 |
| ACCCTCCA | 0.168 ± 0.0021 |
| AATTCCCA | 0.23782 ± 0.00023 |
| CCCCTTCA | 0.248 ± 0.1 |
| CACCCTCG | 0.07079 ± 0.00033 |
| ATTAACTA | 0.16 ± 0.003 |
| AATTGCCG | -0.00487 ± 0.03 |
| ACACGTGC | 0.407 ± 0.024 |
| TTAATTAA | 0.303 ± 0.081 |
| CTATGAGC | -0.0207 ± 0.088 |
| CTGGATCA | -0.158 ± 0.033 |
| ATAATTAT | 0.274 ± 0.062 |
| ACTATTAA | 0.157 ± 0.022 |
| ATATAATA | 0.244 ± 0.015 |

| Sequence | PBM 8-mer E-score |
| --- | --- |
| AGTCTCGA | 0.0438 ± 0.016 |
| CCCAACAA | 0.177 ± 0.0058 |
| GAAAGTAA | 0.0437 ± 0.0096 |
| GGCGCTAA | -0.136 ± 0.035 |
| GTGTGATA | 0.15 ± 0.061 |
| ATATATTA | 0.264 ± 0.012 |
| CGCTCCCC | -0.1001 ± 0.00055 |
| CGCGTGTA | 0.238 ± 0.04 |
| AGCACGCG | 0.289 ± 0.0067 |
| CATACAAA | 0.0246 ± 0.065 |
| ATTCTCAC | 0.0448 ± 0.078 |
| ACGTGGCA | 0.217 ± 0.094 |
| ACATACGA | 0.237 ± 0.049 |
| CTTGATAA | 0.0868 ± 0.0083 |
| TACGTGCA | 0.105 ± 0.013 |
| GACTTGTA | 0.124 ± 0.17 |
| ACGTGTGC | 0.238 ± 0.029 |
| CCCCGATC | -0.166 ± 0.013 |
| AATGTATA | 0.269 ± 0.048 |
| ATACTGAT | 0.2387 ± 0.00027 |
| AAACGGCC | 0.2844 ± 0.0015 |
| GAAGCGCC | -0.146 ± 0.03 |
| GATAGCAC | 0.151 ± 0.043 |
| CACACTAA | 0.172 ± 0.041 |
| TGACCTAA | 0.00115 ± 0.0031 |

| Sequence | PBM 8-mer E-score |
| --- | --- |
| ACACCCCA | 0.208 ± 0.015 |
| AAAGATAA | 0.218 ± 0.028 |
| ATTGATTA | 0.124 ± 0.078 |
| TACAGGTA | 0.0603 ± 0.031 |
| TACATACA | 0.211 ± 0.075 |
| GACGTGAA | -0.25 ± 0.025 |
| GGCAACGA | -0.123 ± 0.0029 |
| CCAATGGG | -0.162 ± 0.09 |
| CTACGACA | -0.0631 ± 0.043 |
| AGACTGTC | -0.179 ± 0.036 |
| CCCAAAGC | -0.158 ± 0.047 |
| ATAAAAAC | 0.116 ± 0.046 |
| GTCTTTGA | -0.121 ± 0.016 |
| ACCGATCA | -0.0856 ± 0.019 |
| CGAGTAAC | -0.108 ± 0.036 |
| GTTAATGA | 0.181 ± 0.1 |
| AAGCGTGG | 0.0965 ± 0.049 |
| ATTTTATG | 0.0502 ± 0.14 |
| CCCCACAA | 0.245 ± 0.013 |
| ACTATAAT | 0.1911 ± 0.00057 |
| GAGAGCAA | -0.127 ± 0.12 |
| ACGCACAG | -0.104 ± 0.024 |
| ACATGCAG | 0.0533 ± 0.012 |
| AGTATAAC | 0.0726 ± 0.034 |
| CCTTTTTA | -0.0668 ± 0.03 |

| Sequence | PBM 8-mer E-score |
| --- | --- |
| ATCTCTGA | -0.0124 ± 0.14 |
| CAGCGGCC | -0.156 ± 0.048 |
| AGACGTGA | 0.0537 ± 0.03 |
| CTATTCAG | 0.00673 ± 0.056 |
| CGCGGGAA | 0.0597 ± 0.013 |
| ACTCCCCA | 0.282 ± 0.067 |
| GTTGTTTA | 0.247 ± 0.0077 |
| TGTCTGAA | 0.0107 ± 0.0037 |
| CTATGGAG | 0.0519 ± 0.034 |
| CTAATTAG | -0.0106 ± 0.077 |
| CCCGCCCG | 0.16 ± 0.065 |
| ATAGCATC | 0.118 ± 0.015 |
| CAGCGATC | -0.158 ± 0.022 |
| ACACGCGT | 0.272 ± 0.021 |
| TTGCGCAA | 0.344 ± 0.0038 |
| ACAATAAC | 0.0634 ± 0.07 |
| ATTAAGGC | 0.0884 ± 0.038 |
| GATGCGCC | -0.0256 ± 0.014 |
| ACTTTATA | 0.192 ± 0.053 |
| AAGGCCTT | 0.293 ± 0.052 |
| GAATATTA | 0.22 ± 0.026 |
| ACGAGCCG | -0.0923 ± 0.041 |
